{"source": "the antibiotic and cytotoxicity screens of Wong et al. (2023)", "note": "Among all 39,000 compounds or so, about 3,300 (8.5%) were called active. This is one part of a sample in which actives are shown more often than they occur."}
{"system": "HepG2", "experiment": "cytotoxicity call (relative viability < 0.9)", "details": "10 µM"}
{"smiles": "O=C(C[C@H]1C[C@@H]2c3cc(NC(=O)NC4CCCC4)ccc3O[C@@H]2[C@@H](CO)O1)NCCN1CCCCC1", "cytotoxicity call": "inactive"}
{"smiles": "COc1cccc(S(=O)(=O)N2C[C@H](O)COC[C@@H]3O[C@H](CC(=O)N4CCN(C)CC4)CC[C@H]32)c1", "cytotoxicity call": "inactive"}
{"smiles": "C[C@@H]1CN([C@H](C)CO)C(=O)c2cc(NS(=O)(=O)c3ccccc3)ccc2O[C@@H](C)CCCCO[C@H]1CN(C)C(=O)Nc1ccccc1", "cytotoxicity call": "inactive"}
{"smiles": "CCCNC(=O)N[C@@H]1CC[C@H](CC(=O)N2CCN(C)CC2)O[C@H]1CO", "cytotoxicity call": "inactive"}
{"smiles": "CC(=O)NCCCC[C@@H]1NC(=O)[C@@H]2C[C@H](C(=O)NCCCCN(C)C)[C@H](c3cccc(OCCO)c3)N2C1=O", "cytotoxicity call": "inactive"}
{"smiles": "Cc1cccnc1[C@@H](NC(=O)C1CCN(CCOc2ccc(Cl)cc2Cl)CC1)c1ccc(F)cc1", "cytotoxicity call": "inactive"}
{"smiles": "COC(=O)[C@@]12OC[C@]34[C@H]([C@@H](O)[C@@H]1O)[C@@]1(C)CC(=O)C(=O)[C@H](C)[C@@H]1C[C@H]3OC(=O)[C@H](OC(=O)/C=C(\\C)C(C)C)[C@@H]24", "cytotoxicity call": "active"}
{"smiles": "Cc1ccccc1S(=O)(=O)N1C[C@H](O)COC[C@H]2O[C@H](CC(=O)N3CCC(Cc4ccccc4)CC3)CC[C@@H]21", "cytotoxicity call": "active"}
{"smiles": "O=C(/C=C/c1ccc(O)c(O)c1)O[C@@H]1C[C@](O)(C(=O)O)C[C@@H](OC(=O)/C=C/c2ccc(O)c(O)c2)[C@H]1OC(=O)/C=C/c1ccc(O)c(O)c1", "cytotoxicity call": "inactive"}
{"smiles": "Cc1cccc(C(=O)O)c1O", "cytotoxicity call": "inactive"}
{"smiles": "O=C(Nc1ccc(-c2nc3ccc(NC(=O)c4ccc(NC(=O)c5cccc6ccccc56)cc4)cc3[nH]2)cc1)c1ccc(NC(=O)c2cccc3ccccc23)cc1", "cytotoxicity call": "inactive"}
{"smiles": "COCCOC(=O)N1C(=O)[C@@]2(c3cc(C#CCNC(N)=O)ccc31)[C@H](C(=O)N1CCc3cc(OC)c(OC)cc3C1)[C@H]1C(=O)O[C@H](c3ccccc3)[C@H](c3ccccc3)N1[C@@H]2c1ccccc1OCCO", "cytotoxicity call": "inactive"}
{"smiles": "COc1ccc(S(=O)(=O)N(C)C[C@@H]2Oc3ccc(NS(=O)(=O)c4cccs4)cc3C(=O)N([C@@H](C)CO)C[C@@H]2C)cc1", "cytotoxicity call": "active"}
{"smiles": "COc1c2ccoc2c(OC)c2oc(=O)ccc12", "cytotoxicity call": "active"}
{"smiles": "C[C@H]1CN([C@@H](C)CO)C(=O)Cc2cc(NS(=O)(=O)c3ccc(Cl)cc3)ccc2O[C@@H]1CN(C)C", "cytotoxicity call": "active"}
{"smiles": "C[C@@H]1CN([C@H](C)CO)C(=O)Cc2cc(NC(=O)Cc3cn(C)c4ccccc34)ccc2O[C@@H]1CN(C)Cc1ccc(C(=O)Nc2ccccc2N)cc1", "cytotoxicity call": "inactive"}
{"smiles": "Nc1ccn([C@@H]2O[C@H](CO)[C@@H](O)[C@@H]2O)c(=O)n1", "cytotoxicity call": "inactive"}
{"smiles": "CS(=O)(=O)N1CCOC[C@@]2(C1)CN(S(=O)(=O)C1CC1)CCO2", "cytotoxicity call": "inactive"}
{"smiles": "C[C@H](O)C#Cc1ccc2c(c1)O[C@@H](CN(C)C(=O)CN(C)C)[C@H](C)CN([C@H](C)CO)S2(=O)=O", "cytotoxicity call": "inactive"}
{"smiles": "C[C@@H]1CCCCO[C@H](CN(C)S(=O)(=O)c2cccs2)[C@H](C)CN([C@H](C)CO)C(=O)c2cc(NC(=O)c3ccccc3)ccc2O1", "cytotoxicity call": "inactive"}
{"smiles": "C[C@H]1CN([C@@H](C)CO)C(=O)c2cccc(NC(=O)c3cnccn3)c2O[C@H]1CN(C)C(=O)Nc1ccc2c(c1)OCO2", "cytotoxicity call": "inactive"}
{"smiles": "C[C@@H]1CN([C@H](C)CO)C(=O)Cc2cc(NC(=O)Nc3ccc(F)cc3)ccc2O[C@@H]1CN(C)C(=O)Nc1ccc(C(F)(F)F)cc1", "cytotoxicity call": "inactive"}
{"smiles": "C[C@@H]1CN([C@H](C)CO)C(=O)c2cc(NC(=O)Cc3ccccc3)ccc2O[C@@H](C)CCCCO[C@@H]1CN(C)C(=O)CCC(F)(F)F", "cytotoxicity call": "inactive"}
{"smiles": "C[C@@H]1CCCCO[C@@H](CN(C)Cc2ccccc2)[C@@H](C)CN([C@@H](C)CO)C(=O)c2cc(NC(=O)Cc3ccccc3)ccc2O1", "cytotoxicity call": "inactive"}
{"smiles": "O=C(C[C@@H]1CC[C@@H]2[C@H](COC[C@@H](O)CN2Cc2cc(F)ccc2F)O1)N[C@@H]1CCN(Cc2ccccc2)C1", "cytotoxicity call": "inactive"}
{"smiles": "C[C@@H]1CN([C@H](C)CO)S(=O)(=O)c2ccc(C#CC(C)(C)O)cc2O[C@@H]1CN(C)Cc1ccc(F)cc1", "cytotoxicity call": "inactive"}
{"smiles": "COc1ccc(NC(=O)Nc2ccc3c(c2)C(=O)N([C@H](C)CO)C[C@H](C)[C@H](CN(C)Cc2ccncc2)OCCCC[C@H](C)O3)cc1", "cytotoxicity call": "inactive"}
{"smiles": "COC1=C2C[C@@H](C)C[C@H](OC)[C@H](O)[C@@H](C)/C=C(\\C)[C@H](OC(N)=O)[C@@H](OC)/C=C/C=C(\\C)C(=O)NC(=CC1=O)C2=O", "cytotoxicity call": "active"}
{"smiles": "C[C@H]1CN([C@@H](C)CO)C(=O)c2cc(NC(=O)Nc3cccc4ccccc34)ccc2O[C@H]1CN(C)CC1CCCCC1", "cytotoxicity call": "active"}
{"smiles": "C[C@@H]1CN([C@H](C)CO)C(=O)c2cc(NC(=O)Cc3ccccc3)ccc2O[C@@H](C)CCCCO[C@@H]1CN(C)Cc1ccc(Cl)c(Cl)c1", "cytotoxicity call": "inactive"}
{"smiles": "C[C@H]1CN([C@@H](C)CO)C(=O)Cc2cc(NC(=O)Cn3cnnn3)ccc2O[C@H]1CN(C)C(=O)Nc1ccc2c(c1)OCO2", "cytotoxicity call": "inactive"}
{"smiles": "O=C1O[C@H](c2ccccc2)[C@H](c2ccccc2)N2[C@H]1[C@@H](C(=O)N1CCCCCCC1)[C@]1(C(=O)Nc3ccc(C#CCCO)cc31)[C@H]2c1ccc(O)cc1", "cytotoxicity call": "inactive"}
{"smiles": "C[C@@H]1CN([C@@H](C)CO)C(=O)Cc2cc(NS(=O)(=O)c3ccc(F)cc3)ccc2O[C@H]1CN(C)Cc1ccc(Cl)c(Cl)c1", "cytotoxicity call": "inactive"}
{"smiles": "C[C@@H]1CCCCO[C@@H](CN(C)Cc2ccc3c(c2)OCO3)[C@@H](C)CN([C@H](C)CO)C(=O)c2cc(NC(=O)Nc3ccc(C(F)(F)F)cc3)ccc2O1", "cytotoxicity call": "active"}
{"smiles": "C[C@H]1CN([C@@H](C)CO)C(=O)c2ccccc2-c2ccccc2CO[C@@H]1CN(C)C(=O)Nc1ccccc1C(F)(F)F", "cytotoxicity call": "inactive"}
{"smiles": "CO[C@H]1CN(C)C(=O)c2ccc(NC(=O)Nc3cccc(Cl)c3)cc2OC[C@H](C)N(C(=O)Nc2c(C)noc2C)C[C@H]1C", "cytotoxicity call": "inactive"}
{"smiles": "CCCNC(=O)Nc1ccc2c(c1)C(=O)N(C)C[C@@H](OC)[C@@H](C)CN(C(=O)C1CCOCC1)[C@H](C)CO2", "cytotoxicity call": "inactive"}
{"smiles": "NCCC[C@@H](N)CC(=O)NC[C@H]1NC(=O)[C@@H](CO)NC(=O)[C@@H](N)CNC(=O)[C@H]([C@H]2CCN=C(N)N2)NC(=O)C(C=NC(N)=O)NC1=O", "note": "(some centres undefined)", "cytotoxicity call": "inactive"}
{"smiles": "Cc1noc(C)c1NC(=O)N(C)C[C@H]1OCCCC[C@@H](C)Oc2ccc(NC(=O)Cc3ccccc3)cc2C(=O)N([C@@H](C)CO)C[C@@H]1C", "cytotoxicity call": "inactive"}
{"smiles": "C[C@@H]1CN([C@@H](C)CO)C(=O)c2cccc(NC(=O)Nc3ccc(C(F)(F)F)cc3)c2O[C@@H]1CN(C)Cc1ccc(C(=O)Nc2ccccc2N)cc1", "cytotoxicity call": "active"}
{"smiles": "CNC(=O)c1ccc(CO)cc1", "cytotoxicity call": "inactive"}
{"smiles": "Cc1cc(C(=O)Nc2cccc3c2O[C@@H](CN(C)C(=O)Nc2ccc4c(c2)OCO4)[C@@H](C)CN([C@@H](C)CO)C3=O)n(C)n1", "cytotoxicity call": "active"}
{"smiles": "C[C@@H]1CN([C@H](C)CO)C(=O)c2cc(NC(=O)C3CC3)ccc2O[C@H]1CN(C)Cc1ccc(-c2ccccc2)cc1", "cytotoxicity call": "inactive"}
{"smiles": "CCOC(=O)c1c(CN2CCN(CCOCCO)CC2)n(-c2ccccc2)c2cc(Br)c(O)cc12", "cytotoxicity call": "active"}
{"smiles": "C[C@H]1CN([C@@H](C)CO)C(=O)c2cc(NS(=O)(=O)c3ccc(Cl)cc3)ccc2O[C@@H]1CN(C)S(C)(=O)=O", "cytotoxicity call": "inactive"}
{"smiles": "COCc1cn(CC[C@@H]2CC[C@H](NC(=O)CCN3CCCCC3)[C@@H](CO)O2)nn1", "cytotoxicity call": "inactive"}
{"smiles": "CCSc1cccc2cccnc12", "cytotoxicity call": "inactive"}
{"smiles": "Cc1ccc(S(=O)(=O)N(C)C[C@H]2OCCCC[C@H](C)Oc3ccc(NS(=O)(=O)c4ccc(F)cc4)cc3C(=O)N([C@@H](C)CO)C[C@@H]2C)cc1", "cytotoxicity call": "inactive"}
{"smiles": "CO[C@H]1CN(C)C(=O)c2cc(NS(C)(=O)=O)ccc2OC[C@H](C)N(C(=O)C2CCCCC2)C[C@H]1C", "cytotoxicity call": "inactive"}
{"smiles": "CC(C)NC(=O)Nc1ccc2c(c1)CC(=O)N([C@H](C)CO)C[C@H](C)[C@@H](CN(C)S(=O)(=O)c1cn(C)cn1)O2", "cytotoxicity call": "inactive"}
{"smiles": "C[C@H](CO)N1C[C@H](C)[C@H](CN(C)Cc2ccc(C(F)(F)F)cc2)Oc2ccc(NC(=O)CCCCCC(=O)Nc3ccccc3N)cc2C1=O", "cytotoxicity call": "inactive"}
{"smiles": "C[C@@H]1CCCCO[C@@H](CN(C)CC2CCCCC2)[C@H](C)CN([C@@H](C)CO)C(=O)c2cc(NC(=O)NC3CCCCC3)ccc2O1", "cytotoxicity call": "inactive"}
{"smiles": "CC(C)NC(=O)N(C)C[C@H]1Oc2ccc(NC(=O)Nc3ccc4c(c3)OCO4)cc2C(=O)N([C@H](C)CO)C[C@H]1C", "cytotoxicity call": "inactive"}
{"smiles": "Cc1ccc(Nc2nnc(-c3ccccc3)c3ccccc23)cc1", "cytotoxicity call": "active"}
{"smiles": "Cc1cc(O)cc(=O)o1", "cytotoxicity call": "inactive"}
{"smiles": "COc1ccc(NC(=O)Nc2ccc3c(c2)[C@@H]2C[C@H](CC(=O)NCc4ccccn4)O[C@H](CO)[C@@H]2O3)cc1", "cytotoxicity call": "inactive"}
{"smiles": "Cc1cc(Oc2ccnc3cc(Cl)ccc23)ccc1Cl", "cytotoxicity call": "inactive"}
{"smiles": "COc1ccc(CN(C)C[C@H]2OCCCC[C@@H](C)Oc3ccc(NC(=O)Nc4ccc(F)cc4)cc3C(=O)N([C@H](C)CO)C[C@H]2C)cc1", "cytotoxicity call": "active"}
{"smiles": "CCc1nc2ccc(C(=O)Nc3cc(-c4ccccc4)ccc3OC)cn2c1N(C)CCCc1ccccc1", "cytotoxicity call": "inactive"}
{"smiles": "NCC[C@H]1CC[C@H](NC(=O)C2CCCCC2)[C@@H](CO)O1", "cytotoxicity call": "inactive"}
{"smiles": "C[C@H]1CN([C@@H](C)CO)C(=O)c2cc(NC(=O)CCN3CCOCC3)ccc2O[C@H]1CN(C)C(=O)Nc1ccc2c(c1)OCO2", "cytotoxicity call": "inactive"}
{"smiles": "C[C@H](CO)N1C[C@H](C)[C@@H](CN(C)Cc2ccncc2)Oc2ccc(NC(=O)Cn3cnnn3)cc2C1=O", "cytotoxicity call": "inactive"}
{"smiles": "C[C@@H]1CN([C@@H](C)CO)C(=O)Cc2cc(NC(=O)CCCCCC(=O)Nc3ccccc3N)ccc2O[C@@H]1CN(C)C(=O)Nc1ccc(C(F)(F)F)cc1", "cytotoxicity call": "inactive"}
{"smiles": "C[C@H](CO)N1C[C@H](C)[C@@H](CN(C)C(=O)NC2CCCCC2)Oc2ccc(NS(C)(=O)=O)cc2CC1=O", "cytotoxicity call": "inactive"}
{"smiles": "CCCN(C)C[C@@H]1OCCCC[C@H](C)Oc2ccc(NC(=O)Nc3ccc4c(c3)OCO4)cc2C(=O)N([C@H](C)CO)C[C@@H]1C", "cytotoxicity call": "inactive"}
{"smiles": "C[C@H](CO)N1C[C@H](C)[C@@H](CN(C)Cc2ccc(Cl)c(Cl)c2)Oc2ccc(NC(=O)Nc3ccc4c(c3)OCO4)cc2CC1=O", "cytotoxicity call": "inactive"}
{"smiles": "CC(C)N(C[C@H]1O[C@@H](n2cnc3c(N)ncnc32)[C@H](O)[C@@H]1O)[C@H]1C[C@@H](CCc2nc3ccc(C(C)(C)C)cc3[nH]2)C1", "cytotoxicity call": "active"}
{"smiles": "C[C@@H]1CN([C@@H](C)CO)C(=O)Cc2cc(NC(=O)CCCN(C)C)ccc2O[C@@H]1CN(C)S(=O)(=O)c1ccc(Cl)cc1", "cytotoxicity call": "inactive"}
{"smiles": "COCCOC(=O)N1C(=O)[C@@]2(c3cc(C#CCCO)ccc31)[C@H](c1ccccc1OCCO)N1[C@H](c3ccccc3)[C@H](c3ccccc3)OC(=O)[C@H]1[C@@H]2C(=O)N1CCc2cc(OC)c(OC)cc2C1", "cytotoxicity call": "inactive"}
